Reference: PubChem BioAssay AID488821 (National Center for Advancing Translational Sciences (NCATS), 2010)
Records with an inconclusive call do not appear. Active and inactive are the calls of the source. Calls come from the whole dose curve; as a rule, active = well fitted inhibition curve with a large enough effect; inconclusive = small, poorly fitted or top-dose-only effect, or effect the other way; inactive = flat fitted curve, though single readings scatter.

Experiment: Counterscreen Assay for Enhancers of SMN2 Splice Variant Expression: Modulation of SMN1 Expression for Further Probe SAR
Conditions: HEK293 SMN1-luciferase reporter, luminescence, 30-36 h; series mostly up to 46.1 µM; activity change, negative = inhibition: at the top concentration
Excerpt: NIH Chemical Genomics Center [NCGC] NIH Molecular Libraries Probe Production centers Network [MLPCN] MLPCN Grant: R03 MH084179-01 Assay Submitter (PI): Elliot Androphy NCGC Assay Overview: Spinal muscular atrophy (SMA) is caused by insufficient levels of the survival motor neuron protein SMN. The SMN locus on chromosome 5q13 contains two inverted copies of SMN called SMN1 and SMN2 which are 99% identical at the amino acid level. SMN1 is a fully functional protein and SMN2 skips exon 7 90% of the time. Skipping of exon 7 produces non-functional protein product. 10% of the SMN2 protein includes exon 7 and is fully functional. In the SMA disease state, mutations in the SMN1 locus are the cause of the disease state. Because only 10% of SMN2 is of the fully functional form, it is not sufficient to overcome the deficiency produced by the loss of the SMN1 product. A therapy that either increases the amount of SMN2 product made increases the inclusion of exon 7 has been proposed for the treatment of SMA. We have designed an assay to identify small molecules that can increase the amount of functional SMN2 product by appending a luciferase reporter gene after the native SMN2 gene, such that inclusion of exon 7 in the expressed product places the luciferase sequence in frame, thus generating functional luciferase enzyme. As a counterscreen for nonspecific modulators of expression, we have run compounds through a similar assay that measures expression of an SMN1-luciferase chimera.
NCGC Assay Protocol Summary: This screen utilizes a luciferase reporter gene assay, combining the promoter with the major portion of the native SMN1 cDNA (exons 1 -7, intron 8 , exon 8 fused to luciferase) stably expressed in HEK293 cells. Compounds that increase luciferase signal presumably enhance expression of the functional SMN1 splice variant. Passaging media contained DMEM w/ glutamax (+phenol red) 10% FCS, 1x pen/strep, 200 ug/ml hygro, 1x sodium pyruvate. Assay media contained DMEM w/ glutamax (-phenol red) 10% FCS, 1x pen strep, 1x pyruvate Sequence, Parameter, Value, Description (1) Cells, 5 uL, 2000 cells/well, 1536 TC treated White solid bottom plate (2) Time, 10-12 hours, 37C 5% CO2 (3) Compound, 23 nl, MLSMR Library (4) Control Compound, 23 nL, Sodium butyrate st 4.5mM (final) conc (5) Time, 30-36 hours, 37C 5% CO2 (6) Reagent, 3 ul, One Glo (TM) from Promega (7) Time, 5-15 minutes, Room temp (8) Detector, Viewlux: luminescent read, 60 second integration, high speed 2x binning Keywords: Spinal muscular atrophy, SMA, SMN2, high throughput screening, MLSMR, MLPCN, NIH Roadmap, qHTS and NCGC
In the case of `Cc1ccc(-c2nnc(N3CCC(C(N)=O)CC3)s2)cc1`, the Potency is reported as 6.14 µM (active).
In the case of `COc1ccccc1-c1csc(N2CCC(C(N)=O)CC2)n1`, the “activity change, negative = inhibition” value is reported as 9.84% (inactive).
In the case of `CCOC(=O)C1CCN(c2ncc(-c3ccc4c(c3)OCCCO4)s2)CC1`, the Potency is reported as 0.387 µM (active).
For `NC(=O)C1CCN(c2nnc(-c3ccc4c(c3)OCCCO4)s2)CC1`, the Potency was 1.54 µM (active).
With `NC(=O)C1CCN(c2nc(-c3ccc4c(c3)OCCCO4)cs2)CC1` the Potency was 7.72 µM (active).
With `CC(C)(C)OC(=O)NC1CCN(c2nc(-c3ccc(Br)cc3)cs2)CC1` the “activity change, negative = inhibition” value was -18% (inactive).
In the case of `CN(C)c1cccc(-c2ncc(F)c(N3CCC(C(N)=O)CC3)n2)c1`, the “activity change, negative = inhibition” value is reported as -14.2% (inactive).
For `N#Cc1ccccc1-c1csc(N2CCC(C(N)=O)CC2)n1`, the “activity change, negative = inhibition” value was -5.52% (inactive).
For `CN(C)c1ccc(-c2csc(N3CCC(C(N)=O)CC3)n2)cc1`, the “activity change, negative = inhibition” value was -11.1% (inactive).
In the case of `NC(=O)C1CCN(c2ncc(-c3cccc(N4CCCCC4)c3)s2)CC1`, the “activity change, negative = inhibition” value is reported as -28.5% (inactive).
With `Brc1ccc(-c2csc(N3CCNCC3)n2)cc1` the Potency was 30.7 µM (active).
With `NC(=O)C1CCN(c2nccc(Cl)n2)CC1` the “activity change, negative = inhibition” value was -13.7% (inactive).
In the case of `Cc1cccc(-c2csc(N3CCC(C(N)=O)CC3)n2)c1`, the “activity change, negative = inhibition” value is reported as 5.68% (inactive).
With `CSc1ccc(-c2cnc(N3CCC(C(N)=O)CC3)s2)cc1` the Potency was 0.972 µM (active).
With `O=C(C1CCN(c2nc(-c3ccc(Br)cc3)cs2)CC1)N1CCOCC1` the “activity change, negative = inhibition” value was -15.1% (inactive).
With `NC(=O)C1CCN(c2nc(-c3ccc(N)cc3)cs2)CC1` the “activity change, negative = inhibition” value was 7.68% (inactive).
With `NC(=O)C1CCN(c2ncc(-c3cccc(N4CCCC4)c3)s2)CC1` the Potency was 12.2 µM (active).
With `CN(C)c1cccc(-c2nnc(N3CCC(C(N)=O)CC3)s2)c1` the Potency was 6.14 µM (active).
For `NC(=O)C1CCN(c2nc(-c3cccc4ccccc34)cs2)CC1`, the “activity change, negative = inhibition” value was -3.85% (inactive).
With `NC(=O)C1CCN(c2nc(-c3ccc4c(c3)CCO4)cs2)CC1` the “activity change, negative = inhibition” value was -6.44% (inactive).
In the case of `NC(=O)C1CCN(c2nnc(-c3ccc(Br)cc3)s2)CC1`, the Potency is reported as 12.2 µM (active).
In the case of `CN(C)c1cccc(-c2cnc(N3CCC(C(N)=O)CC3)s2)c1`, the Potency is reported as 0.772 µM (active).
With `O=C(O)C1CCN(c2ncc(-c3ccc4c(c3)OCCCO4)s2)CC1` the Potency was 0.244 µM (active).
With `Cc1ccc(-c2ccnc(N3CCC(C(N)=O)CC3)n2)cc1` the Potency was 7.72 µM (active).
With `NC(=O)C1CCN(c2nc(-c3ccccc3[N+](=O)[O-])cs2)CC1` the “activity change, negative = inhibition” value was 15.1% (inactive).
In the case of `CC(C)(C)c1ccc(-c2csc(N3CCC(C(N)=O)CC3)n2)cc1`, the “activity change, negative = inhibition” value is reported as -21% (inactive).
For `CS(=O)(=O)c1ccc(-c2csc(N3CCC(C(N)=O)CC3)n2)cc1`, the “activity change, negative = inhibition” value was -2.95% (inactive).
For `N#Cc1ccc(-c2csc(N3CCC(C(N)=O)CC3)n2)cc1`, the “activity change, negative = inhibition” value was -8.95% (inactive).
In the case of `NC(=O)C1CCN(c2ncc(-c3ccc4c(c3)OCCO4)s2)CC1`, the Potency is reported as 1.22 µM (active).
In the case of `NC(=O)C1CCN(c2nccc(-c3ccc(Br)cc3)n2)CC1`, the Potency is reported as 12.2 µM (active).
For `NC(=O)C1CCN(c2nc(-c3cccc(Br)c3)cs2)CC1`, the “activity change, negative = inhibition” value was -9.64% (inactive).
For `NC(=O)C1CCN(c2nc(-c3ccc(C(F)(F)F)cc3)cs2)CC1`, the “activity change, negative = inhibition” value was -27.4% (inactive).
With `CC(C)Oc1ccc(-c2csc(N3CCC(C(N)=O)CC3)n2)cc1` the “activity change, negative = inhibition” value was -20.3% (inactive).
For `NC(=O)C1CCN(c2ncc(-c3ccc4c(c3)OCO4)s2)CC1`, the Potency was 0.972 µM (active).
In the case of `NC(=O)C1CCN(c2ncc(-c3ccc4c(c3)OC(F)(F)O4)s2)CC1`, the Potency is reported as 15.4 µM (active).
With `Cc1cnc(N2CCC(C(N)=O)CC2)nc1-c1cccc(N(C)C)c1` the “activity change, negative = inhibition” value was 17.8% (inactive).
With `CC(=O)C1CCN(c2ncc(-c3ccc4c(c3)OCCCO4)s2)CC1` the Potency was 4.87 µM (active).
In the case of `c1c[nH]c(C2CCN(c3ncc(-c4ccc5c(c4)OCCCO5)s3)CC2)n1`, the Potency is reported as 9.72 µM (active).
For `NC(=O)C1CCN(c2nc(-c3ccc(Oc4ccccc4)cc3)cs2)CC1`, the “activity change, negative = inhibition” value was -6.89% (inactive).
With `NC(=O)C1CCN(c2nc(-c3ccc(OCc4ccccc4)cc3)cs2)CC1` the “activity change, negative = inhibition” value was -12.4% (inactive).
